From PubChem
A549 viability: Nrf2 qHTS screen for inhibitors: counterscreen for cytotoxicity; A549 ARE-Fluc cells, CellTiter-Fluor viability, 18-24 h; Potency, µM (series often up to 46 µM), for inactives: at the top dose activity change, negative = cytotoxicity, hits mostly inhibitors; 390,000 tested, 0.16% active; AID 504648, 2011; also: potency is read from the fitted curve at half-maximal effect; % is scaled to controls: 0 for no effect and ±100 for the full control effect
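Cytotoxicity counterscreen: CellTiter-Fluor fluorescence was measured in A549 ARE_Fluc cells after 18-24 h of compound exposure in a concentration series. The subsequent BugLite luminescent read reports ARE-luciferase activity.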
ClpP mod: qHTS Assay for Activators of ClpP | AID 651965, 2013 | Potency, µM (top dose mostly 57.5 µM), for the others: at the highest dose activity change, negative = active | purified B. subtilis ClpP, FRET peptide cleavage, 20 min | 340,000 tested, 1.9% active | ATP-dependent Clp protease proteolytic subunit (Bacillus subtilis (strain 168)), P80244; active = well fitted falling curve with a large enough effect; inconclusive = small, poorly fitted or top-dose-only effect; inactive = no such curve, though single readings can be large or run the other way; also: potency is read from the fitted curve at half-maximal effect; the source files actives as falling curves though it sought activators and does not explain the sign; nearly all actives have a fitted effect of over 65% in size
Target sequence (P80244 whole entry, looked up): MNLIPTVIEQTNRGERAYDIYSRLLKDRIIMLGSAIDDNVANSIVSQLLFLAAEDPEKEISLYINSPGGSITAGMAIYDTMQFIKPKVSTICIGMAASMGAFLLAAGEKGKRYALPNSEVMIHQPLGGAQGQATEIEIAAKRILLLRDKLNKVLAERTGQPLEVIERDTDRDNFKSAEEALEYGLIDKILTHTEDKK
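Purified B. subtilis ClpP, 10 microg/mL final in Tris/HCl pH8 with KCl, BSA, glycerol and Tween-20, cleaved an Abz/nitrotyrosine-quenched decapeptide. Fluorescence (ex 320, em 430) was read at 0 and 20 min at room temperature. Delta was normalized to 5.8 microM ADEP and DMSO/no-enzyme controls.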
TCR activator: Activators of T cell receptors: qHTS campaign; AID 504894, 2011; Potency, µM (highest dose often 9.22 µM), for inactives: top-dose activation of IL-2 secretion, hits mostly activators; 330,000 tested, under 10 active; primary human leukocytes, anti-CD3, IL-2 HTRF, 48 h; also: % of control where 0% means no effect
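Compounds are tested in HTS on primary human leukocytes co-incubated with a-CD3 beads for 48 hr. IL-2 output is measured by time-resolved FRET.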
Nrf2 ARE act: qHTS of Nrf2 Activators | AREc32 ARE-luciferase reporter (MCF7-derived line), luminescence, 24 h | 410,000 tested, 0.31% active | AID 624171, 2012 | Potency, µM (top dose mostly 46.1 µM), without a hit: top-dose activation, usual class: activators; also: potency is read from the fitted curve at half-maximal effect; % of control where 0% means no effect; nearly all actives have a fitted effect of over 65% in size
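AREc32 cells carrying an ARE-driven firefly luciferase, 1000 cells/well in OPTI-MEM with 5% FBS, dosed after overnight attachment and incubated 24 hr at 37 deg C. Steady-Glo luminescence read after 30 min at RT.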
Nrf2 block: Nrf2 qHTS screen for inhibitors. A549 ARE-Fluc reporter, luciferase luminescence, 18-24 h. Potency, µM (top dose mostly 46 µM), inactives show top-dose activity change, negative = inhibition, usual class: inhibitors. 360,000 tested, 2.1% active. AID 504444, 2011; also: potency is read from the fitted curve at half-maximal effect; % is scaled to controls: 0 for no effect and ±100 for the full control effect; nearly all actives have a fitted effect of over 60% in size
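In this cell-based qHTS, ARE-driven firefly luciferase in A549 cells reports Nrf2 activity; the luminescent signal after BugLite lysis is the measured value, with a prior CellTiter-Fluor read for cell health.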
miR-21 act: qHTS Assay for Modulators of miRNAs and/orActivators of miR-21. HeLa miR-21 FLuc reporter, luciferase, 48 h. 340,000 tested, under 10 active. AID 2288, 2010. Potency, µM (series often up to 38.3 µM), for inactives: top-dose activity change, positive = activation, hits mostly activators;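 also: % of control where 0% means no effect; miR-21 action dims this reporter so a rising signal means less miR-21 action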
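Luminescence from a firefly luciferase reporter carrying a miR-21 binding site downstream, stably expressed under a CMV promoter in HeLa cells that make miR-21 endogenously, reports miRNA modulation after 48 h compound exposure up to approximately 40uM final.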
Active calls of the source: *; [ ] = remark or other dose. The list is not random: actives were taken first. Their share in the collection is about 3.7%. Unless noted, calls follow the shape of the dose curve; as a rule, active = well fitted curve in the direction sought with a large enough effect; inconclusive = small, poorly fitted or top-dose-only effect, or another doubt; inactive = no such curve, though single readings can be large; an effect the other way counts as inactive or inconclusive.

`Cc1ccccc1N1CCN(C2CCCN(C(=O)CCC(F)(F)F)C2)CC1` (centres undefined) gave A549 viability -4%, ClpP mod 1%, TCR activator -3%, Nrf2 ARE act -1%, Nrf2 block -3% and miR-21 act -1%.
CC(C)(C)c1ccc(S(=O)(=O)N2CCN(c3nc(-c4cccs4)nc4ccccc34)CC2)cc1 was read as A549 viability 10%, ClpP mod inconclusive and Nrf2 block -8%.
For COc1cc(/C=N/Nc2snc(SC)c2C#N)cc(OC)c1OC the results were A549 viability -26%, ClpP mod 12%, TCR activator -8%, Nrf2 ARE act 3%, Nrf2 block 4.6µM* and miR-21 act 11%.
Screening COc1ccc(OC(C)c2nnc(N)s2)cc1 (centres undefined) returned A549 viability -3%, ClpP mod 0%, TCR activator 6%, Nrf2 ARE act -1%, Nrf2 block -18% and miR-21 act -4%.
Screening CCOc1cc(/C=C/C(=O)c2ccc3c(c2)OCCO3)ccc1OCC(=O)N(C)C returned A549 viability 2%, TCR activator 9%, Nrf2 ARE act 11µM*, Nrf2 block -17% and miR-21 act inconclusive.
`C=CCNC(=O)CN1N=C(c2ccc(C)cc2)CCC1=O` gave A549 viability -1%, ClpP mod 1%, TCR activator -1%, Nrf2 ARE act 0%, Nrf2 block 2% and miR-21 act -1%.
O=C(CCC1N=C2c3ccccc3N=C(SCc3ccccc3Cl)N2C1=O)NCc1ccco1 (centres undefined) was read as A549 viability inconclusive, ClpP mod inconclusive, TCR activator 0%, Nrf2 ARE act 0%, Nrf2 block 18µM* and miR-21 act -15%.
`Cc1ccc(C)c2[nH]c(=O)c(C(c3nnnn3C3CCCC3)N3CCOCC3)cc12` (centres undefined) gave A549 viability 0%, ClpP mod 25µM*, TCR activator 5%, Nrf2 ARE act 0%, Nrf2 block 6% and miR-21 act -7%.
Screening O=C(NN1C(=O)c2ccc3c4c(ccc(c24)C1=O)CC3)c1ccc(Br)cc1 returned A549 viability 0%, ClpP mod 13µM*, TCR activator 1%, Nrf2 ARE act 1%, Nrf2 block -11% and miR-21 act -5%.
Screening O=C(/C=C\Nc1cccc(F)c1)c1cccs1 returned A549 viability -6%, ClpP mod 6%, TCR activator 4%, Nrf2 ARE act 4µM*, Nrf2 block inconclusive and miR-21 act -44%.
`CSc1nsc(N/N=C/c2ccc3c(c2)OCO3)c1C#N` gave A549 viability 0%, ClpP mod 21%, TCR activator -9%, Nrf2 ARE act 6%, Nrf2 block 4% and miR-21 act -62%.
`CCOc1ccc(NC(=O)C2CCCN(c3nn4cc(-c5ccc(OC)cc5)nc4s3)C2)cc1` (centres undefined) gave A549 viability -1%, ClpP mod 1%, Nrf2 ARE act -1%, Nrf2 block 7.3µM* and miR-21 act 24%.
`COc1ccc(CC(=O)NO)cc1` gave ClpP mod -1%.
Screening Cc1ccc(CNS(=O)(=O)c2c(C)nc3sc(C)cn3c2=O)cc1 returned A549 viability 2%, ClpP mod 28µM*, Nrf2 ARE act 0%, Nrf2 block -3% and miR-21 act -3%.
For COC(=O)[C@]12CCCCC=C1N(Cc1ccccc1)C(=O)[C@H](CC(=O)NCC1CCCCC1)C2 the results were ClpP mod 0% and Nrf2 ARE act -1%.
For Cc1cnc(C=NNC(N)=S)c2cccc(N)c12 the results were A549 viability inconclusive, ClpP mod 1%, TCR activator 7%, Nrf2 ARE act 3% and Nrf2 block 7.3µM*.
For CC(C)N(C(=O)Cn1cc(S(=O)(=O)CC(=O)Nc2ccccc2)c2ccccc21)C(C)C the results were A549 viability -21%, ClpP mod 2%, TCR activator -1%, Nrf2 ARE act 1%, Nrf2 block -4% and miR-21 act -3%.
O=c1c2ccccc2sn1-c1ccc(Cl)c(S(=O)(=O)N2CCOCC2)c1 was read as A549 viability 7%, ClpP mod 0% and Nrf2 block 17%.
Cc1cn2c(=O)c(S(=O)(=O)Nc3ccc(OC(F)(F)F)cc3)c(C)nc2s1 was read as A549 viability 1%, ClpP mod -1%, Nrf2 ARE act 3%, Nrf2 block inconclusive and miR-21 act inconclusive.
Screening O=C1Nc2cnc(Cl)nc2Nc2ccccc21 returned ClpP mod 0% and Nrf2 ARE act 6%.
`COC(=O)C1=C(C)NC(C)=C(C(=O)OC)C1c1ccc(-c2cccc(Cl)c2Cl)o1` gave A549 viability 0%, ClpP mod 25µM*, TCR activator 8%[46.1 µM], Nrf2 ARE act 14%, Nrf2 block inconclusive and miR-21 act -22%.
COc1ccc(-c2cc(C(F)(F)F)n3nc(C(=O)N4CCCCC4)cc3n2)cc1OC was read as A549 viability -19%, ClpP mod -5%, TCR activator 8%, Nrf2 ARE act 0%, Nrf2 block 26µM* and miR-21 act -7%.
`COc1ccc2nc(NC(=O)C3CCCO3)sc2c1` (centres undefined) gave A549 viability 0%, ClpP mod 0%, TCR activator -2%, Nrf2 ARE act 0%, Nrf2 block inconclusive and miR-21 act -24%.
O=C1C(Cl)=C(Nc2ccccc2O)C(=O)N1c1ccccc1 was read as A549 viability -10%, ClpP mod 1%, TCR activator -3%, Nrf2 ARE act inconclusive, Nrf2 block 18% and miR-21 act -24%.
Screening CCCNc1cc(C)c(C#N)c2nc3ccccc3n12 returned A549 viability -12%, ClpP mod 2.8µM*, TCR activator 1%[46.1 µM], Nrf2 ARE act 2%, Nrf2 block 4% and miR-21 act -11%.
Screening Cc1ccc(NC(=O)N2CC3CCCN3c3ccccc32)cc1Cl (centres undefined) returned A549 viability 0%, ClpP mod -7%, Nrf2 ARE act 3%, Nrf2 block inconclusive and miR-21 act -10%.
